A short description of experiment [1]: qHTS assay for small molecule agonists of the p53 signaling pathway (AID 651631; calls by dose curve; note: nearly all actives have a fitted effect of over 15% in size; note: potency is the fitted concentration of half-maximal effect). The method in brief:
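Stably transfected HCT-116 cells (beta-lactamase behind p53 response elements) get compounds after a 5 h settling period; 16 h later at 37 °C, FRET substrate is loaded and fluorescence read after 2 h.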

Experiment [2] in a line: qHTS assay for small molecules that induce genotoxicity in human embryonic kidney cells expressing luciferase-tagged ATAD5 (AID 651632). Note: nearly all actives have a fitted effect of over 15% in size. A digest of the protocol:
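ATAD5-luc HEK293T, 2,000 cells/well; cpd or DMSO pin-transferred; 16 hr, 37C/5% CO2; Amplite 30 min RT; luminescence.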
For orientation: In qHTS, concentration-response curves come from the screen itself.

Experiment [3] is described as follows: qHTS assay for small molecule agonists of the p53 signaling pathway - cell viability (AID 651633; calls by dose curve; note: nearly all actives have a fitted effect of over 30% in size; note: potency is the fitted concentration of half-maximal effect). The method in brief:
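Viability counter-read: CellTiter-Glo luminescence (30 min, room temperature) in the same p53RE-bla plates. These plates had been exposed to compounds for 16 h at 37 C.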

A short description of experiment [4]: qHTS assay for small molecules that induce genotoxicity in human embryonic kidney cells expressing luciferase-tagged ATAD5 - cell viability (AID 651634; calls by dose curve; note: nearly all actives have a fitted effect of over 25% in size). The method in brief:
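Fluorescence from CellTiter-Fluor, reporting protease activity within live cells, served as the viability read-out. HEK293T cells carrying luciferase-tagged ATAD5 had been treated with compound for 15.5 hr at 37C.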

A short description of experiment [5]: qHTS assay for small molecule disruptors of the mitochondrial membrane potential - cell viability (AID 720634; calls by dose curve;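 note: human HepG2 liver cancer cells; series mostly up to about 83 µM; nearly all actives have a fitted effect of over 20% in size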). A digest of the protocol:
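Cells: HepG2, 2,000/well, attached overnight. Compound 1 hr, 37 C/5% CO2. +m-MPI dye, +CellTiter-Glo 30 min RT. Readout: luminescence (ATP).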

Experiment [6] in a line: qHTS assay to test for compound auto fluorescence at 590 nm (red) in HepG2 cells (AID 720674). A digest of the protocol:
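We screened compounds on adherent HepG2 cells, incubating them for an hour at 37 C in 5% CO2 before reading emission at 590 nm under 540 nm excitation; values reflect equivalence to Rose Bengal sodium fluorescence.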

Experiment [7] can be described thus: qHTS assay to test for compound auto fluorescence at 535 nm (green) in HepG2 cells (AID 720675).
Experiment [8] is described as follows: qHTS assay to test for compound auto fluorescence at 460 nm (blue) in HEK293 cells (AID 720678). Note: potency is the fitted concentration of half-maximal effect. The method in brief:
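Intrinsic compound fluorescence is recorded in live HEK293 cultures after overnight incubation at 37C, 5% CO2, using excitation 405 nm and emission 460 nm. Values are referenced to triamterene.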

Experiment [9] in a line: qHTS assay to test for compound auto fluorescence at 590 nm (red) in HEK293 cells (AID 720679). The method in brief: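 Red autofluorescence, HEK293 cells: 2,000 cells/well; attach 4-5 hr 37C; add 23 nL cpd or DMSO; incubate o/n 37C 5% CO2; read Ex540/Em590; Rose Bengal sodium reference.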
Experiment [10] in a line: qHTS assay for small molecule disruptors of the mitochondrial membrane potential (AID 720635). The method in brief: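 Mitochondrial membrane potential tracked with Mito-MPS dye, red aggregates (ex 540/em 590 nm) against green monomers (ex 490/em 535 nm). Compound treatment 1 hr at 37C, dye 30 min in HepG2.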

The results in this text go back to PubChem BioAssay (Tox21).

SMILES strings stand for the structures. Where “and” joins values, the source holds several entries; their conditions need not be identical. Equal entries are not always repeated. Inconclusive results are not listed. The source holds several records for some structures; these can differ, active in one and inactive in another. Calls of active or inactive are those of the source. Unless noted, calls come from the whole dose curve; as a rule, active = well fitted curve in the direction sought with a large enough effect in the repeat runs; inconclusive = weak or mixed curves; inactive = no such curve, though single readings can be large; an effect the other way counts as inactive or inconclusive.
% is set by controls: 0 for no effect and ±100 for the full control effect; tags give direction and shape of the fitted curve or compound fluorescence and quenching.

On to `Nc1nc(N)c2nc(CNc3ccc(C(=O)N[C@@H](CCC(=O)O)C(=O)O)cc3)cnc2n1`, for which the Potency result in experiment [1] was “inactive and 57.1 nM (active)”; in [3] it was “inactive and 45.3 nM (active)”; in experiment [8], “inactive and 39.8 µM [fluorescent] (active)”. The Potency result in experiment [2], in experiment [4] and in experiment [5] was “inactive” throughout. Also, the call in experiment [6], in [7] and in experiment [9] was inactive.

As to `Oc1ccc2c(c1)OCO2`, the Potency entry in [1], in [2], in [3], in experiment [5], in [10] and in experiment [8] was “inactive” in each case. For the same compound, the call in [6], in experiment [7] and in experiment [9] was inactive.

`CC(=O)N(O)CCCCCNC(=O)CCC(=O)N(O)CCCCCNC(=O)CCC(=O)N(O)CCCCCN`: the Potency result in [1], in experiment [2], in [3], in [4] and in experiment [5] was “inactive” in each case. Further, the fluorescence, relative to Rose Bengal in experiment [6] is 0.119% [at 18.6 µM] (inactive). Moreover, the fluorescence, % of fluorescein control in experiment [7] is -0.0519% [at 18.6 µM] (inactive). Also, in experiment [8], the fluorescence, % of triamterene is -0.0021% [at 18.6 µM] (inactive). For the same compound, the fluorescence, % of fluorescent control in experiment [9] is -0.043% [at 18.6 µM] (inactive).

For the compound `CC(=O)OC/C=C/c1ccccc1`, the Potency entry in [1], in experiment [3], in [4], in [5], in experiment [10] and in experiment [8] was “inactive” each time. In addition, the compound was classed as inactive in [6] and in [7].

Consider `CCCCC(CC)COCCCN` (stereo unspecified), for which the Potency result in [1], in experiment [2], in [3], in experiment [4] and in experiment [8] was “inactive” each time. The compound was called inactive in [6], in experiment [7] and in [9].

Regarding `CC(C)CC=O`, the Potency entry in [1], in [2], in [3], in experiment [4], in experiment [5] and in [8] was “inactive” in each case. Further, the compound was classed as inactive in [6], in experiment [7] and in experiment [9].

With `CC(C)c1cccc(C(C)C)c1NC(=O)NS(=O)(=O)c1cc(C(C)(C)O)co1`, the Potency result in experiment [1], in experiment [2], in [3], in experiment [4], in [5] and in [8] was “inactive” in each case. For the same compound, the result in experiment [6], in [7] and in [9] was inactive.

As to `CCOc1cc(OCC)c(C(=O)CCC(=O)O)cc1OCC`, the Potency result in experiment [1], in experiment [2], in experiment [3], in experiment [4], in [5] and in experiment [8] was “inactive” throughout. In addition, the result in experiment [6], in experiment [7] and in [9] was inactive.

Regarding `CCCCCCCCCCCCCCC1CO1` (stereo unspecified), the Potency entry in [1], in experiment [2], in [3], in experiment [4] and in experiment [8] was “inactive” each time. In addition, the outcome in experiment [6], in [7] and in [9] was inactive.

With `CCCCCCCCN(C)C`, the Potency entry in experiment [1], in experiment [3], in [4], in experiment [5], in experiment [10] and in experiment [8] was “inactive” each time. Moreover, the compound was classed as inactive in experiment [6] and in experiment [7].

For the compound `O=C=NC1CCC(CC2CCC(N=C=O)CC2)CC1` (stereo unspecified), the Potency entry in experiment [1], in experiment [2], in [3], in experiment [4], in experiment [5] and in experiment [8] was “inactive” each time. Further, the result in experiment [6] was inactive.

On to `COCCO`, for which the Potency entry in [1], in experiment [2], in experiment [3], in [4] and in [5] was “inactive” each time. The outcome in [6], in experiment [7] and in [9] was inactive.

In the case of `NCc1ccccc1`, the Potency entry in [1], in experiment [3], in experiment [4], in experiment [5], in experiment [10] and in experiment [8] was “inactive” in each case. For the same compound, the compound was called inactive in experiment [6], in [7] and in experiment [9].

Take `NC[C@H]1O[C@H](O[C@H]2[C@H](O)[C@@H](O[C@H]3O[C@H](CO)[C@@H](O)[C@H](N)[C@H]3O)[C@H](N)C[C@@H]2N)[C@H](O)[C@@H](O)[C@@H]1O`: the Potency entry in experiment [1], in experiment [2], in experiment [4] and in experiment [5] was “inactive” throughout. Moreover, in [10], the ratio activity, negative = MMP loss was 0.685% [at 8.08 µM] (inactive). Further, in experiment [6], the fluorescence, relative to Rose Bengal was -0.029% [at 18.6 µM] (inactive) and 0.338% [at 3.72 µM] (inactive). In addition, the fluorescence, % of fluorescein control in experiment [7] was -0.0979% [at 18.6 µM] (inactive) and 0.0187% [at 3.72 µM] (inactive). Moreover, the fluorescence, % of triamterene in experiment [8] was 0.0195% [at 18.6 µM] (inactive) and -0.0441% [at 3.72 µM] (inactive).

For the compound `COc1ccc(OC)c(OC)c1`, the Potency result in experiment [1], in [3], in [4], in [5], in experiment [10] and in experiment [8] was “inactive” throughout. Moreover, the compound was classed as inactive in experiment [6], in experiment [7] and in experiment [9].

Consider `Cc1ccc2c(ccc3ccccc32)c1`, for which the Potency result in experiment [1], in experiment [2], in [3], in [4] and in experiment [8] was “inactive” each time. Also, the result in [6] and in [9] was inactive.

As for `Cc1cc(NC(=O)C(=O)O)cc(C)c1Oc1ccc(O)c2c1CCC2`, the Potency result in experiment [1], in experiment [2], in [3], in experiment [4], in experiment [5] and in [8] was “inactive” in each case. For the same compound, the result in experiment [6], in experiment [7] and in [9] was inactive.

Turning to `Cc1ncsc1CCO`, the Potency result in [1], in [2], in [3], in experiment [4], in [5] and in [8] was “inactive” each time. In addition, the compound was classed as inactive in experiment [6], in experiment [7] and in experiment [9].

As for `O=C(C(=O)c1ccc(Br)cc1)c1ccc(Br)cc1`, the Potency entry in experiment [1], in experiment [2], in experiment [3], in [4] and in experiment [5] was “inactive” throughout. Also, the fluorescence, relative to Rose Bengal in experiment [6] is -0.609% [at 18.6 µM] (inactive). Also, the fluorescence, % of triamterene in [8] is 0.126% [at 18.6 µM] (inactive). In addition, the fluorescence, % of fluorescent control in experiment [9] was 0.203% [at 18.6 µM] (inactive).

Turning to `CC(C)=CCCC(C)CC=O` (stereo unspecified), the Potency result in experiment [1], in experiment [2], in experiment [3], in [4] and in experiment [5] was “inactive” throughout. For the same compound, the call in experiment [6], in experiment [7] and in experiment [9] was inactive.

As for `C=C(C)C(=O)OC(C)C`, the Potency entry in experiment [1], in [2], in experiment [3], in experiment [4], in [5] and in experiment [8] was “inactive” each time. Further, the result in [6], in [7] and in experiment [9] was inactive.

Consider `CCCCCCCCCCCCC(=O)O`, for which the Potency entry in [1], in [3], in [4], in experiment [5], in experiment [10] and in experiment [8] was “inactive” throughout. Further, the result in experiment [6] and in [7] was inactive.

For the compound `CN(C)CCCOc1nn(Cc2ccccc2)c2ccccc12`, the Potency entry in [1], in experiment [2], in experiment [3], in [4] and in experiment [5] was “inactive” each time. Besides, in [6], the fluorescence, relative to Rose Bengal is -0.438% [at 18.6 µM] (inactive). The fluorescence, % of fluorescein control in [7] is -0.0147% [at 18.6 µM] (inactive). Also, the fluorescence, % of triamterene in experiment [8] was -0.0099% [at 18.6 µM] (inactive). Further, the fluorescence, % of fluorescent control in experiment [9] was 0.312% [at 18.6 µM] (inactive).

Regarding `Oc1ccc(C(O)CNCCCCCCNCC(O)c2ccc(O)c(O)c2)cc1O` (stereo unspecified), the Potency result in experiment [1], in experiment [2], in experiment [3], in experiment [4], in [5] and in experiment [8] was “inactive” throughout. Also, the result in experiment [6], in [7] and in experiment [9] was inactive.

For `CC(C)(C)C(=O)OCOP(=O)(COCCn1cnc2c(N)ncnc21)OCOC(=O)C(C)(C)C`, the Potency entry in [1], in experiment [2], in experiment [3], in experiment [4], in experiment [5] and in [8] was “inactive” in each case. Further, the compound was classed as inactive in experiment [6], in [7] and in experiment [9].

Consider `O=C(c1ccc(O)cc1)c1ccc(O)cc1`, for which the Potency entry in experiment [1], in experiment [2], in experiment [3], in [4], in [5] and in experiment [8] was “inactive” in each case. Further, the call in experiment [6], in experiment [7] and in experiment [9] was inactive.
